# esBAF inh = Bmi1 luciferase reporter increase in mESCs, primary screen, esBAF inhibitor project, mouse ES cells, Bmi1 luciferase knock-in, single point; 24 h; 100% = twice the neutral-well signal; reporter increase, % at 12.5 µM; 350,000 tested, 2% active; in the data active means activation above about 40%;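 further: a rise in the Bmi1 reporter signal indicates esBAF inhibition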
# hcDAF12 agonist = H. contortus DAF-12 nuclear receptor activators, primary screen, cell-based, luminescence, HEK293, lit1-tk-luc reporter. HEK293 hcDAF-12 lit1-tk-luc reporter; 0% DMSO, 100% Δ7-dafachronic acid. activation, % at 6.8 µM. 370,000 tested, 1.4% active. AID 652067, 2013;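 active means activation above the mean of all tested compounds plus 3 SD, cut at about 5.5% in these data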
# hgDAF12 agonist = H. glycines DAF-12 receptor agonists, primary screen, cell-based, luminescence, HEK293, GAL4 fusion, UAS-luciferase; Nuclear hormone receptor DAF-12 (Heterodera glycines), GAL4 fusion; HEK293 GAL4-hgDAF12 UAS-luciferase reporter, agonist luminescence; normalized to butyrate control; activation, % at 6.8 µM; 370,000 tested, 1.8% active; AID 687014, 2013;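 active means activation above a cutoff set at the mean of all screened compounds plus 3 SD, cut at about 10% in these data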
# DAX1 StAR inh = DAX1 (NR0B1) inhibitors on StAR promoter, primary screen, cell-based, luminescence, SF-1 (NR5A1), full-length DAX-1; HEK293T StAR-luciferase reporter, SF-1/DAX-1 repression relief; inhibition, % at 6.8 µM; 370,000 tested, 1.1% active;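 active means inhibition above the mean over all tested compounds plus 3 SD, cut at about 3.6% in these data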;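 further: higher inhibition means more luminescence from relief of DAX-1 repression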
# Wnt act = Wnt/beta-catenin pathway activators, primary screen, cell-based, plate reader, single point; Wnt/beta-catenin reporter cell assay, activator; activation, % at 9.35 µM; 300,000 tested, 1.2% active; AID 743398, 2014; in the data active means activation above about 30%, passing the limit was not always enough
# ssDAF12 agonist = S. stercoralis DAF-12 nuclear receptor activators, primary screen, cell-based, luminescence, HEK293, GRIP1 co-expression, lit1-tk-luc; Nuclear hormone receptor DAF-12 (Strongyloides stercoralis); HEK293 ssDAF-12/GRIP1 lit1-tk-luc reporter; % of 3 µM dafachronic acid response; activation, % at 6.8 µM; 370,000 tested, 1% active;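 active means activation above the mean over all tested compounds plus 3 SD, cut at about 0.9% in these data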
# A number is an active result; 0 = inactive; ? = inconclusive; - = no result given. Only some compounds are listed: those with a hit (about 4.2% of all), similar ones and a draw of the others.
SMILES,esBAF inh,hcDAF12 agonist,hgDAF12 agonist,DAX1 StAR inh,Wnt act,ssDAF12 agonist
COc1ccc(C(CNC(=O)c2ccc(NS(=O)(=O)c3ccc(F)c(C)c3)cc2)N2CCCC2)cc1 (stereo not given),0,0,0,0,0,0
Cc1ccc(-n2c(C)cc(C(=O)COC(=O)C3=NNC(=O)CC3)c2C)cc1,0,0,0,0,-,0
COc1ccc2nc(N)sc2c1,0,0,0,0,-,0
O=C1NC(c2ccccc2Br)=N/C1=C\c1ccco1,-,0,0,0,70.4,0
COCn1c(-c2cccc(Br)c2)nc2ccccc21,0,0,0,0,-,0
C[C@H](CO)N1C[C@H](C)[C@@H](CN(C)C(=O)C2CCCCC2)Oc2cc(-c3ccncc3)ccc2S1(=O)=O,0,-,-,-,-,-
Cc1onc(-c2c(Cl)cccc2Cl)c1C(=O)N1CCCc2ccccc21,0,0,0,0,0,0
O=P(OC1CCCCC1)(OC1CCCCC1)C(O)c1cccnc1 (stereo not given),0,5.9,0,0,0,0
CC(=O)c1ccc(NC(=O)CN2C(=O)/C(=C/C=C/c3ccccc3)SC2=S)cc1,-,6.5,0,0,0,0
C[C@@H]1CN([C@@H](C)CO)C(=O)c2cc(NC(=O)Cc3ccccc3)ccc2O[C@H]1CN(C)Cc1ccc(C(=O)O)cc1,0,-,-,-,-,-
O=c1[nH]nc(Cc2ccc(Cl)cc2)c2ccccc12,0,0,0,0,0,0
CN1C(=O)c2cc(NC(=O)c3ccno3)ccc2OC[C@H]2O[C@@H](CC(=O)NCC3CC3)CC[C@@H]21,0,-,-,-,-,-
Cc1ccc(OCC(=O)Nc2ccccc2C(N)=O)cc1,?,0,0,0,56.7,0
Cc1noc(C)c1NC(=O)Nc1cccc2c1O[C@@H](CN(C)Cc1ccc(-c3ccccc3)cc1)[C@H](C)CN([C@@H](C)CO)C2=O,0,-,-,-,-,-
Cc1cccc2sc(NC(=O)CCn3cccc3)nc12,-,0,11.8,0,0,0
Cc1cc(C(=O)CSc2nc3ccccc3o2)c(C)n1C1CC1,0,0,0,0,-,0
Oc1ccccc1N=Nc1ccccc1O,-,0,0,0,0,0
O=C(N(c1ccccn1)c1ccccn1)C12CC3CC(CC(Cl)(C3)C1)C2,0,6.2,0,0,0,0
Cc1[nH]n(-c2ccccc2)c(=O)c1N=Nc1ccc2c(c1)OCCO2,-,0,0,0,35,0
Cc1cccc(Oc2coc3cc(OC(=O)c4cc5ccccc5oc4=O)ccc3c2=O)c1,53.6,0,0,0,-,0
Cc1ccc(N2CSC3=C(C#N)C(c4cccs4)CC(=O)N3C2)cc1 (stereo not given),54.4,0,0,0,0,0
COc1ccc(/C=C/C(=O)Nc2ccc3c(c2)CCC3)cc1OC,47.3,0,0,0,-,0
C[C@@H]1CN([C@@H](C)CO)C(=O)CCCn2cc(nn2)CO[C@H]1CN(C)Cc1ccc(O)cc1,0,-,-,-,-,-
C[C@H](CO)N1C[C@H](C)[C@@H](CN(C)Cc2ccncc2)Oc2ccc(NS(C)(=O)=O)cc2C1=O,0,-,-,-,-,-
O=C(CCN1C(=O)/C(=C\c2cccs2)SC1=S)Nc1ccc(C(=O)O)cc1,-,0,0,0,0,0
SMILES,esBAF inh,hcDAF12 agonist,hgDAF12 agonist,DAX1 StAR inh,Wnt act,ssDAF12 agonist
C[C@H]1CN([C@@H](C)CO)C(=O)c2cc(-c3cncnc3)cnc2O[C@@H]1CN(C)C(=O)Cc1ccccn1,0,-,-,-,-,-
CC(C)(C)c1nnc(NC(=O)CCS(=O)(=O)c2ccccc2)s1,0,0,0,0,0,0
CC1CCCC(NC(=O)CSc2ncccc2C(=O)O)C1C (stereo not given),0,0,0,0,-,1.2
COC(=O)C(Cc1c[nH]c2ccccc12)NC(=O)c1ccccc1Br (stereo not given),53,0,0,0,0,1.1
O=C(CSc1ncnc2ccccc12)N1CCNC1=O,41.8,0,0,0,0,0
Cc1ccsc1/C=N/Nc1nc(Cl)c(Cl)cc1Cl,?,0,0,0,0,0
Cc1c(/C=N/Nc2ccc(C(=O)O)cc2)c2ccccc2n1C,66.7,0,0,0,0,0
Cc1cccc2sc(NC(=O)c3ccc(OCC4CCCO4)cc3)nc12 (stereo not given),59,0,13,0,0,0
CCc1nnc(NC(=O)CSc2nc3c(cc2C#N)CCC3)s1,0,0,0,0,69.9,0
CCNC(=O)c1ccc(CSc2ccc(Cl)cc2)cc1,0,0,0,0,0,0
CCCn1c2c(c(O)c(C(=O)Nc3nc4ccccc4s3)c1=O)CCCC2,0,6.0,0,0,0,0
CN(C)c1ccc(P(=O)(Nc2cccc(C(F)(F)F)c2)N2CCOCC2)c(NC(=O)c2cccs2)c1 (stereo not given),0,0,0,0,0,1.4
CCCSc1nnc(-c2c[nH]c3ccccc23)n1C,44,0,0,0,0,0
CCc1ccc(NC(=O)c2cnc3scc(C)n3c2=O)cc1,0,5.8,0,0,0,1.2
CCNC(=S)Nc1ccc2c(c1)oc1ccccc12,63,0,0,0,38,0
CCN(C[C@H]1[C@H](c2ccccc2)[C@@H](CO)N1C(C)=O)C(=O)c1ccccn1,0,-,-,-,-,-
c1ccc(-c2cc3nc(NCc4ccc5c(c4)OCO5)ccn3n2)cc1,52,0,0,0,0,0
CCOCCCNC(=O)c1ccc2c(c1)N=C(CC)c1cc(Br)ccc1S2,-,0,0,4.2,0,0
CCN1C(=O)CC(N2CCN(c3ccc(Cl)cc3)CC2)C1=O (stereo not given),0,0,0,0,0,0

# Bioassay records (PubChem)
